PubChem BioAssay (NCI)
The panel holds about 79,000 compounds, 15% with a hit somewhere; the sample as a whole holds those more often. Calls of active or inactive are those of the source. Rule as the data show it: active = growth inhibition above about 70%; inactive = the rest.

Tests used:
[1] = NCI Yeast Anticancer Drug Screen. Data for the rad50 strain (AID 155);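 also: 0% = growth of vehicle-only cultures of the same strain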; details: S. cerevisiae rad50 strain growth inhibition; at 50.0 µM; hits give high values
Procedure, shortened: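 Yeast carrying a defined DNA repair defect were exposed to test compounds, and growth was compared with vehicle-treated controls to give percent inhibition.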

[2] = NCI Yeast Anticancer Drug Screen. Data for the mec2-1 strain (AID 157); details: S. cerevisiae mec2-1 strain, at 50.0 µM, hits give high values
Procedure, shortened: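 Test agents were screened against the mec2-1 yeast strain, with defined DNA repair or cell cycle alteration. Growth was scored as inhibition against vehicle-only controls.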

[3] = NCI Yeast Anticancer Drug Screen. Data for the sgs1 mgt1 strain (AID 161);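 also: 0% = growth of cultures given vehicle only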; details: S. cerevisiae sgs1 mgt1 strain, at 50.0 µM, hits give high values
Procedure, shortened: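 Test agents were incubated with a DNA-repair-mutant yeast strain. Growth was then read and compared against vehicle-treated controls.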

[4] = NCI Yeast Anticancer Drug Screen. Data for the cln2 rad14 strain (AID 165);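 also: 0% = growth equal to vehicle treated cultures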; details: S. cerevisiae cln2 rad14 strain, at 50.0 µM, hits give high values
Procedure, shortened: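 Growth of compound-exposed yeast (cln2 rad14 genotype) measured and expressed as inhibition relative to vehicle.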

[5] = NCI Yeast Anticancer Drug Screen. Data for the bub3 strain (AID 167); details: S. cerevisiae bub3 mutant strain, at 50.0 µM, hits give high values
Procedure, shortened: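 Compounds were applied to a genetically altered yeast strain carrying a cell-cycle control defect. Growth inhibition was scored against vehicle-treated controls.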

[6] = NCI Yeast Anticancer Drug Screen. Data for the mlh1 rad18 strain (AID 175); details: S. cerevisiae mlh1 rad18 strain growth inhibition; at 50.0 µM; hits give high values
Procedure, shortened: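 In this whole-cell yeast screen, a strain with altered DNA damage repair is challenged with compound, and its growth is measured against matched vehicle-treated controls.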

Measured: growth inhibition

COc1ccc(C(c2cc3c(cc2O)OCO3)N2CCCC2)cc1 (stereo not drawn)
inactive: [1] 17% | [2] -0.5% | [3] 15.9% | [4] -25.1% | [5] 12.1% | [6] 21.2%

Cc1c2ccccc2nc(CS(=O)(=O)c2ccccc2)[n+]1[O-]
inactive: [1] -26.1% | [2] -13.2% | [3] -4.95% | [4] -60.5% | [5] -16.4% | [6] -6.1%

C=C(C)C(=O)Oc1ccccc1-c1ccccc1
inactive: [1] 2.55% | [2] -10.2% | [3] -5.5% | [4] 15.6% | [5] 2.65% | [6] -26.5%

CCOC(=O)C(NC(=O)CC)(Nc1ccc(S(=O)(=O)Nc2ncccn2)cc1)C(F)(F)F (stereo not drawn)
inactive: [1] -19.4% | [2] -14.9% | [3] -10.5% | [4] 20.1% | [5] -9.55% | [6] -7.05%

COc1ccc(/C=C2/C(=O)N(c3ccccc3)N=C2C)cc1
inactive: [1] 22.2% | [2] -2.2% | [3] 17.3% | [4] 0.4% | [5] 16.7% | [6] 22.1%

CCOC(=O)CCC[n+]1cccc(C#N)c1
inactive: [1] 3.3% | [2] 1.4% | [3] 2% | [4] -3.35% | [5] -3.15% | [6] -1.35%

CC[C@H](O)[C@H](C)C=C1SCCCS1
inactive: [1] -14.3% | [2] -42.2% | [3] 19.9% | [4] 25.1% | [5] -43.8% | [6] -43.6%

Cc1cccc(C(C)C)c1NC(=O)C(=O)CC(=O)c1sc(Nc2ccccc2Cl)nc1C
inactive: [1] -40% | [2] -8.5% | [3] -0.45% | [4] -14.6% | [5] -30.1% | [6] 1.15%

C[N+]1(CCC(/C=C/c2ccc([N+](=O)[O-])cc2)=N\O)CCOCC1
inactive: [1] 17.3% | [2] -0.9% | [3] 14.8% | [4] -6.55% | [5] 1.05% | [6] 46.5%

OC1COCCC(O)(CNCc2ccccc2)C1O (stereo not drawn)
inactive: [1] 7.4% | [2] 16.6% | [3] -3.95% | [4] 8.15% | [5] -6.95% | [6] -9.1%

COc1cc([C@H]2c3[nH]c4ccccc4c3C[C@H]3COC(=O)N32)cc(OC)c1O
inactive: [1] 56.5% | [2] 9.85% | [3] 25% | [4] 12.1% | [5] 18.9% | [6] 51.9%

CCNS(=O)(=O)c1ccccc1
inactive: [1] -8.55% | [2] -29.2% | [3] -2.7% | [4] 5.9% | [5] -1.95% | [6] 14.7%

C/C=C/c1ccc(OC(C)C(=O)c2ccc3c(c2)OCO3)c(OC)c1 (stereo not drawn)
inactive: [1] -12.4% | [2] -28.9% | [3] 8.8% | [4] -10.5% | [5] 6.7% | [6] -7.05%

CN(C)CCOc1ccccn1
inactive: [1] 9.45% | [2] -27.4% | [3] -5.35% | [4] 7.75% | [5] -21.7% | [6] 0.3%

Cc1cc(N=Nc2cc(Br)cc(Br)c2)cc(C)c1N
inactive: [1] 10.8% | [2] 1.3% | [3] 18.1% | [4] -12.2% | [5] 3.55% | [6] 7.65%

S=C1N=C(Cl)C2(NN1)c1ccccc1-c1ccccc12
inactive: [1] 17.9% | [2] -16.1% | [3] -1.15% | [4] -14.5% | [5] -11.7% | [6] 32%

O=[N+]([O-])c1ccc(SN2CCCCC2CC2CCCCC2)c([N+](=O)[O-])c1 (stereo not drawn)
inactive: [1] 19.9% | [2] -4.6% | [3] -18.9% | [4] -2.25% | [5] 1.3% | [6] 3.1%

Ic1ccc2c[n+]3ccccc3cc2c1
inactive: [1] -11.7% | [2] 25.9% | [3] 8.85% | [4] -29.8% | [5] 1.75% | [6] -3.95%

COC(=O)C1O[C@H]1c1cccc[n+]1[O-] (mixture of isomers)
inactive: [1] -0.3% | [2] -3.15% | [3] 5.7% | [4] 11.8% | [5] -8.2% | [6] -0.9%

CC1=CC(=C(c2cc(C)c(O)c(C(=O)O)c2)c2cc(C)c(O)c(C(=O)O)c2)C=C(C(=O)O)C1=O
inactive: [1] -2.3% | [2] -28.1% | [3] -8.5% | [4] 2.3% | [5] 8.8% | [6] 7.3%

O=C(Nc1ccccc1[N+](=O)[O-])C(=O)Nc1ccccc1[N+](=O)[O-]
inactive: [1] -7.55% | [2] 5.9% | [3] -2.95% | [4] -22.5% | [5] -0.9% | [6] -0.25%

CC(=O)Nc1cccc(C)n1
inactive: [1] -17.8% | [2] -3.2% | [3] 1.6% | [4] -71.8% | [5] -0.95% | [6] 1.7%

CCN(CC)C(=O)C(C)=O
inactive: [1] 8.55% | [2] 1.6% | [3] -12.4% | [4] 12.9% | [5] 1.2% | [6] 12.9%

CCOc1ccc2nc3cc(I)ccc3c(N)c2c1
inactive: [1] 8.15% | [2] -24.2% | [3] 14.6% | [4] -10.3% | [5] -0.05% | [6] 27.1%

CCOC(=O)c1c(Br)c2c3ccccc3c3ccccc3n2c1C
inactive: [1] 1.7% | [2] -4.9% | [3] -3.75% | [4] -11.8% | [5] 1.8% | [6] 7.25%

O=C1CN(N2CCOCC2)CC(=O)N2CCCCN12
inactive: [1] 20.9% | [2] 1.25% | [3] 13.9% | [4] 19.9% | [5] 10.4% | [6] 6.25%

Cc1ccc(C2=Nn3c(nc4sc5c(c4c3=O)CCCC5)SC2)cc1
inactive: [1] -25.7% | [2] -19.4% | [3] -39.1% | [4] -5.9% | [5] -27.4% | [6] -21.8%

Nc1nc(I)nc2c1ncn2C1OC(COS(N)(=O)=O)C(O)C1O (stereo not drawn)
inactive: [1] 67% | [2] 67.5% | [3] 40.9% | [4] 63.6% | [5] 43.9%
active: [6] 78.3%

CC1(c2cccc(N)c2)OCCO1
inactive: [1] 7.4% | [2] -7.2% | [3] 7.35% | [4] -7.9% | [5] 12.7% | [6] 11.9%

Cc1cccc(NC(=S)NC2CCCCC2)c1
inactive: [1] 2.75% | [2] 11.7% | [3] -3.1% | [4] 12.7% | [5] 7% | [6] 9.4%

O=C1CC(c2ccccc2)C(c2ccccc2)C1C(=O)OCCc1ccccc1 (stereo not drawn)
inactive: [1] 36% | [2] 2.85% | [3] 2.45% | [4] 1.5% | [5] -16.9% | [6] 1.3%

C#CC(CCC)NC(C)(C)C (stereo not drawn)
inactive: [1] 31.7% | [2] -13.9% | [3] 7.35% | [4] -10.8% | [5] 1.95% | [6] 21.3%

O=C1COc2cc(O)cc(O)c21
inactive: [1] 9.8% | [2] 3.7% | [3] 7.85% | [4] 3.9% | [5] 19.5% | [6] 7.75%

CC(C)(C)c1ccc(-c2cc3nc(-c4ccccc4)cc(=O)n3[nH]2)cc1
inactive: [1] -8.05% | [2] -30.3% | [3] 10.5% | [4] 5.9% | [5] 10.8% | [6] -0.55%

O=C(c1ccccc1)c1ccc2ccc(F)cc2c1C(=O)O
inactive: [1] -4% | [2] 17.9% | [3] 2.05% | [4] -17.9% | [5] 16.6% | [6] -7.7%

CC(=O)OCC1OC(N2C(S)=C(C#N)C(c3ccco3)C(C(C)=O)=C2c2ccccc2)C(OC(C)=O)C(OC(C)=O)C1OC(C)=O (stereo not drawn)
inactive: [1] 21.4% | [2] 15.4% | [3] -0.25% | [4] -7.4% | [5] -19.4% | [6] -6.15%

CC(C)(C)OC(=O)Cn1ncn(NC(=O)Cc2ccccc2)c1=O
inactive: [1] -20.5% | [2] -24.5% | [3] -21.4% | [4] -56.2% | [5] -38.2% | [6] -0.1%

CC1CC=CCC1(C(=O)O)C(=O)O (stereo not drawn)
inactive: [1] 0.6% | [2] 10.1% | [3] -10.2% | [4] -2.05% | [5] -21.6% | [6] -24.1%
